Most compounds without a hit are left out; they make up all but 2.1% or so of the library.
YB-1 expr inh: inhibitors of YB-1 gene expression, primary screen, cell-based, fluorescence | AID 434959, 2010 | U2OS, qRT-PCR YB-1 vs CDIP delta delta Cp, 16 h; stronger effect = higher value; zero = DMSO, each unit about twofold | delta delta Cp (YB-1 minus CDIP) (test concentration not listed) | hit rate 0.37% among 30,000;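 active means delta delta Cp rounded down to an integer at or above 3, about 3 SD of DMSO wells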;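 further: higher means less YB-1 transcript or more CDIP transcript relative to DMSO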
U2OS ROS induce: ROS inducers in U2OS cancer cells, primary screen, cell-based, H2DCF-DA fluorescence. U2OS ROS induction. ROS induction (% of piperlongumine), % at 10 µM. hit rate 2% among 46,000. AID 624156, 2012; in the data active means ROS induction above about 79%, passing the limit was not always enough
PD-1 reversal: activators reversing PD-1 mediated T-cell inhibition, primary screen, luminescence, primary human CD4 T cells, PD-L1 beads | CellTiter-Glo 96 h | activation, % (no concentration beside the values) | 29,000 tested, under 10 active | AID 2316, 2010; call rule not given here
Hits are given with their value.

`NC(=O)c1c(-c2ccc(Cl)cc2)csc1NC(=O)CCCc1ccccc1` gave U2OS ROS induce inactive.
Screening C[C@H](CO)N1C[C@H](C)[C@H](CN(C)C(=O)Nc2cccc3ccccc23)Oc2ncc(-c3cccc(F)c3)cc2C1=O returned YB-1 expr inh inactive and U2OS ROS induce inactive.
Screening CC12CCC(CC(=O)c3ccccc3)(CC1)CC2 returned YB-1 expr inh inactive, U2OS ROS induce inactive and PD-1 reversal inactive.
Screening CC(C)NC(=O)N(C)C[C@@H]1OCCCC[C@@H](C)Oc2ccc(NC(=O)C3CCCCC3)cc2C(=O)N([C@H](C)CO)C[C@@H]1C returned YB-1 expr inh inactive and U2OS ROS induce inactive.
For COC(=O)c1ccc([C@H]2C(C#N)=C(N)C(C#N)(C#N)C3=CCC(C(C)(C)C)C[C@@H]32)cc1 (some centres undefined) the results were YB-1 expr inh inactive, U2OS ROS induce 225.9 and PD-1 reversal inactive.
`O=C(CSc1nc(-c2ccccc2)cs1)Nc1ccccc1C(F)(F)F` gave U2OS ROS induce inactive and PD-1 reversal inactive.
Screening COc1ccccc1NC(=S)N(Cc1ccccc1)Cc1cccn1Cc1ccc(F)cc1Cl returned U2OS ROS induce inactive.
For COc1ccc(-c2cc(=O)c3ccccc3o2)cc1 the results were YB-1 expr inh inactive and U2OS ROS induce inactive.
Screening C[C@@H]1CCCCO[C@H](CN(C)Cc2ccc3c(c2)OCO3)[C@@H](C)CN([C@H](C)CO)C(=O)c2cc(NC(=O)Cc3ccccc3)ccc2O1 returned YB-1 expr inh inactive, U2OS ROS induce inactive and PD-1 reversal inactive.
O=C(CSc1nnnn1-c1ccccc1)Nc1ccc(F)c(Cl)c1 was read as U2OS ROS induce inactive and PD-1 reversal inactive.
For CC(C)(C)C1CCC2(CC1)C(C#N)C2(C#N)C(=O)c1ccccc1 (centres undefined) the results were YB-1 expr inh inactive, U2OS ROS induce 159.4 and PD-1 reversal inactive.
C[C@H]1CN([C@@H](C)CO)C(=O)Cc2cc(NS(=O)(=O)c3cn(C)cn3)ccc2O[C@H]1CN(C)C(=O)Nc1cccc2ccccc12 was read as YB-1 expr inh inactive, U2OS ROS induce 121 and PD-1 reversal inactive.
C[C@H]1CN([C@@H](C)CO)C(=O)Cc2cc(NS(=O)(=O)c3cccs3)ccc2O[C@H]1CN(C)S(=O)(=O)c1ccc(Cl)cc1 was read as YB-1 expr inh inactive and U2OS ROS induce inactive.
Screening O=C(c1ccco1)N1CCN(c2ncnc3nc[nH]c23)CC1 returned U2OS ROS induce inactive.
`CC(=O)Nc1cc2c(ccc3ccccc32)oc1=O` gave U2OS ROS induce inactive.
For O=C(c1ccccc1)N1Cc2ccccc2C[C@@]2(N=C(c3ccc(OCCCO)cc3)O[C@H]2c2ccccc2)C1=O the results were YB-1 expr inh inactive and U2OS ROS induce inactive.
For Cc1sc2ncnc(Sc3ncnc4sc(C)c(C)c34)c2c1C the results were U2OS ROS induce inactive.
`COc1ccc(C#Cc2ccc3c(c2)[C@]2(C(=O)N3)[C@H](C(=O)N3CCc4cc(OC)c(OC)cc4C3)[C@H]3C(=O)O[C@H](c4ccccc4)[C@H](c4ccccc4)N3[C@@H]2c2ccc(OCCO)cc2)cc1` gave YB-1 expr inh inactive and U2OS ROS induce inactive.
C=CCNC(=O)[C@H]1[C@@H]2C(=O)O[C@@H](c3ccccc3)[C@@H](c3ccccc3)N2[C@@H](c2ccccc2OCCO)[C@]12C(=O)Nc1ccc(C#CCC(C(=O)OC)C(=O)OC)cc12 was read as YB-1 expr inh inactive and U2OS ROS induce 184.9.
CCOC(=O)CSc1nc(N)c2c3c(sc2n1)COC(C)(C)C3 was read as U2OS ROS induce inactive and PD-1 reversal inactive.
COc1cccc(CNC(=O)c2cnn3c(C)c(Cc4c(C)cc(C)cc4C)c(C)nc23)c1 was read as U2OS ROS induce 142.3.
Screening Nn1c(Cc2ccccc2)nc2sc3c(c2c1=O)CCCC3 returned U2OS ROS induce inactive.
`S=C(c1nc2ccccc2[nH]1)N1CCOCC1` gave YB-1 expr inh 5.19, U2OS ROS induce inactive and PD-1 reversal inactive.
Cc1ccc(S(=O)(=O)Nc2ccc3c(c2)C(=O)N([C@H](C)CO)C[C@H](C)[C@@H](CN(C)C(=O)Nc2ccc(C(F)(F)F)cc2)OCCCC[C@@H](C)O3)cc1 was read as YB-1 expr inh inactive and U2OS ROS induce inactive.
